# From ChEMBL document CHEMBL3988442, “University of Dundee, Small-Polar-MMV Screening Library” (2021)
# The campaign covered roughly 38,000 compounds. About 1,200 (3.2%) showed an effect of 50% or more. The median lay at about -58%. This is one part of a sample in which strong results are shown more often than they occur.
# Test system: Plasmodium falciparum
# Assay: Calibr Malaria Delayed Death Assay SOP
# Format: functional, organism-based
# Parameters: scale not given: in the data most compounds retested in dose-response had high values
# Conditions: concentration 4.99e-06 (unit not given; other assays of the set use mol/L)
row,Structure (SMILES),Percent Effect [%]
1,O=C(NC1CCCC1)C1Cc2nc(-c3ccsc3)sc2N1CC1CC1 (stereo not drawn),-48.35
2,Cn1cc(-c2ncnc3c2CCN(C(=O)c2cnccn2)CC3)cn1,-80.91
3,COc1ccc(CNC(=O)c2ccc(Cl)cc2F)cc1C(=O)O,-124.3
4,CSCc1cccc(S(=O)(=O)NCCO)c1,-54.99
5,CCc1ccccc1CNC(=O)CNCC(F)(F)F,-137.2
6,COc1ccccc1C1(CNc2nnc(C)c(C)c2C#N)CCCC1,56.81
7,COc1ccc(C(=O)N2CCC(Nc3cccnn3)CC2)cn1,-79.23
8,CC(C)C(C)N(C(=O)Cn1nc2n(c1=O)CCCCC2)C1CC1 (stereo not drawn),-123.2
9,CC(C)OCCN1CCN(c2ccc(Cl)cn2)CC1,-78.08
10,COCC[C@]1(O)CCN(c2ncc(Cl)cc2F)C[C@H]1C,-23.85
11,Cc1c(C)c(C)c2[nH]c(-c3cn(C4CCNCC4)nn3)nc2c1C,30.06
12,CN(C)c1ccc(C(=O)NCc2csc(Br)c2)cn1,-36.5
13,CC(NCc1ccc(OCC(N)=O)cc1)c1ccc(Cl)c(Cl)c1.Cl (stereo not drawn),2.26
14,CC(C)N(C)Cc1cnc2n1CCN(Cc1cccc(C#N)c1)C2,10.5
15,O=S(=O)(C1CC1)N1CCc2ncnc(N3CCOCC3)c2CC1,-72.08
16,O=C1CC2(CCSC2)C(=O)N1Cc1coc(-c2ccccc2)n1 (stereo not drawn),-69.36
17,CCn1nc(C)c2nc(C)nc(NC3CCCC3)c21,-48.65
18,CC(C)Nc1nc2c(c(N(C)C)n1)CCN(Cc1nccn1C)CC2.O=C(O)C(F)(F)F,53.11
19,Cc1nc(CN2C[C@@H]3CN(C(=O)Cc4ccccn4)C[C@@H]3C2)cs1.O=C(O)C(F)(F)F.O=C(O)C(F)(F)F,-48.37
20,CC(C)(C)n1cc(C2=CCN(CCNC(=O)c3ccccc3)CC2)cn1,15.76
21,O=C(CCN1CCCC1c1cccc2c1OCCO2)N1CCOCC1 (stereo not drawn),-28.31
22,CN1CCC(NCC(O)c2cccc(OCc3ccccc3)c2)CC1 (stereo not drawn),90.23
23,c1ccc(CN(Cc2ncc[nH]2)Cc2nccs2)cc1,15.24
24,CC(Cn1cccn1)NC(=O)N1CCN(Cc2cccnc2)CC1 (stereo not drawn),-145.3
25,Cc1ccc(C(CNCc2ncc[nH]2)N2CCOCC2)s1 (stereo not drawn),32.72
26,CN(C)CC(C)(O)CNC(=O)Nc1sc2ccccc2c1Cl (stereo not drawn),61
27,Cn1nc(CN2CCC(c3ccncc3)CC2)c2c(Cl)cccc21,-16.19
28,O=C(NCC1CC1)c1nnc2ccc(Cl)cc2n1,9.063
